In PubChem BioAssay (Tox21):
Results filed as inconclusive are left out. Active and inactive are the calls of the source. Unless noted, calls follow the shape of the dose curve; as a rule, active = well fitted curve in the direction sought with a large enough effect in the repeat runs; inconclusive = weak or mixed curves; inactive = no such curve, though single readings can be large; an effect the other way counts as inactive or inconclusive.

What was measured:
[1] = qHTS assay for small molecule agonists of the p53 signaling pathway (AID 651631; calls by dose curve; also: nearly all actives have a fitted effect of over 15% in size)
Method in brief: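 Beta-lactamase reporter activity under p53 response elements was quantified in HCT-116 cells by FRET fluorescence, following 16 h incubation with test compounds at 37 °C and 2 h substrate development at room temperature.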

[2] = qHTS assay for small molecules that induce genotoxicity in human embryonic kidney cells expressing luciferase-tagged ATAD5 (AID 651632); also: nearly all actives have a fitted effect of over 15% in size
Method in brief: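 Test compounds were delivered by pin tool onto HEK293T reporter cells (2,000/well) expressing ATAD5 fused to luciferase. After 16 hr at 37C, 5% CO2, Amplite was added for 30 min at room temperature and luminescence was measured.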

[3] = qHTS assay for small molecule agonists of the p53 signaling pathway - cell viability (AID 651633; calls by dose curve;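 also: p53RE-bla HCT reporter cells with a stable beta-lactamase p53 reporter; series mostly up to about 83 µM; nearly all actives have a fitted effect of over 30% in size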)
Method in brief: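 p53RE-bla cells, seeded at 4,000 per well and rested 5 h at 37 C/5% CO2, received compounds in DMSO for 16 h at 37 C. CellTiter-Glo was then added, and luminescence was read after 30 min at room temperature to gauge cytotoxicity.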

[4] = qHTS assay for small molecules that induce genotoxicity in human embryonic kidney cells expressing luciferase-tagged ATAD5 - cell viability (AID 651634; calls by dose curve; also: nearly all actives have a fitted effect of over 25% in size)
Method in brief: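 Quantitative high-throughput format. HEK293T cells expressing ATAD5 fused to luciferase were plated at 2,000 cells/well and treated 15.5 hr with compound versus DMSO. Viability was determined by fluorescent live-cell protease substrate, 30 min at 37C.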

[5] = qHTS assay for small molecule disruptors of the mitochondrial membrane potential - cell viability (AID 720634; calls by dose curve;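 also: human HepG2 liver cancer cells; series mostly up to about 83 µM; nearly all actives have a fitted effect of over 20% in size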)
Method in brief: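 Same-well counter-screen: following the MMP dye addition, CellTiter-Glo was added to 1 hr compound-treated HepG2 cells and luminescence read after 30 min at room temperature.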

[6] = qHTS assay for small molecule disruptors of the mitochondrial membrane potential (AID 720635)
Method in brief: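 HepG2 cells (2,000/well) attached overnight at 37C, then took compound for 1 hr at 37C, 5% CO2. Mito-MPS dye was added for 30 min; fluorescence was read at 490/535 nm (monomers) and 540/590 nm (aggregates).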

[7] = qHTS assay to test for compound auto fluorescence at 590 nm (red) in HepG2 cells (AID 720674)
Method in brief: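 Rose Bengal sodium served as the red fluorophore standard. HepG2 monolayers (overnight attachment, MEM with 10% FBS) were exposed to test compounds for 1 hr at 37 C and read at Ex 540/Em 590 nm.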

[8] = qHTS assay to test for compound auto fluorescence at 535 nm (green) in HepG2 cells (AID 720675)
[9] = qHTS assay to test for compound auto fluorescence at 460 nm (blue) in HEK293 cells (AID 720678)
Method in brief: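 HEK293 cells (2,000 per well, medium with 10% dialyzed FBS) attached for 4-5 hr at 37C, then received compound and stood overnight at 37C, 5% CO2. Blue fluorescence was read at Ex/Em 405/460 nm and expressed relative to triamterene.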

[10] = qHTS assay to test for compound auto fluorescence at 590 nm (red) in HEK293 cells (AID 720679)
Method in brief: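 HEK293 cells (2,000/well, medium with 10% dialyzed FBS) attached for 4-5 hr at 37C, received 23 nL compound and were incubated overnight at 37C, 5% CO2. Red fluorescence was then read at 540/590nm Ex/Em, referenced to Rose Bengal sodium.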

[11] = qHTS assay to test for compound auto fluorescence at 535 nm (green) in HEK293 cells (AID 720680)
[12] = qHTS assay to test for compound auto fluorescence at 460 nm (blue) in HEK293 cell free culture (AID 720681)
Method in brief: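 Test compounds were pinned into cell-free culture medium (DMEM with 10% FBS) and fluorescence was read directly at Ex/Em 405/460 nm. Signals were expressed as fluorescence equivalents of triamterene, with DMSO vehicle as control.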

[13] = qHTS assay to test for compound auto fluorescence at 535 nm (green) in HEK293 cell free culture (AID 720682)
Method in brief: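 Each library compound, or DMSO control, is added by pintool to medium alone, comprising DMEM and 10% FBS. Emission at 535 nm following 485 nm excitation is quantified against fluorescein.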

[14] = qHTS assay to test for compound auto fluorescence at 590 nm (red) in HEK293 cell free culture (AID 720683)
Method in brief: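 Tox21 10K library compounds were pinned into cell-free DMEM with 10% FBS and fluorescence was read at excitation 540 nm. Activity is expressed as Rose Bengal sodium equivalency.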

[15] = qHTS assay to test for compound auto fluorescence at 460 nm (blue) in HepG2 cell free culture (AID 720685)
Method in brief: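 Cell-free plates of MEM plus 10% FBS received 23 nL compound or DMSO vehicle; blue-channel (405/460 nm) intensity scored against triamterene as reference fluorophore.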

[16] = qHTS assay to test for compound auto fluorescence at 535 nm (green) in HepG2 cell free culture (AID 720686)
[17] = qHTS assay to test for compound auto fluorescence at 460 nm (blue) in HepG2 cells (AID 720687)
Method in brief: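 Cells (2,000/well in MEM with 10% FBS) attached overnight at 37 C, then were exposed to compound or DMSO for 1 hr at 37 C, 5% CO2. Fluorescence read at Ex/Em 405/460 nm, expressed as triamterene-equivalent signal.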

[18] = target: Glucocorticoid receptor (Homo sapiens) (UniProt P04150); assay: qHTS assay to identify small molecule antagonists of the glucocorticoid receptor (GR) signaling pathway (AID 720692; active = well fitted inhibition curve with a large enough effect in the signal ratio in the repeat runs, not every such curve was filed as active; the % refers to the signal ratio)
Method in brief: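 GRE-bla HeLa line, dex-stimulated (5 nM final). Compound exposure 18 h, 37 C. Beta-lactamase FRET read after 2 h RT substrate.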

[19] = qHTS assay to test for compound auto fluorescence at 590 nm (red) in HepG2 cell free culture (AID 720684)
Method in brief: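 Readout: intrinsic compound fluorescence at 590 nm emission after 540 nm excitation, scaled to Rose Bengal sodium. Matrix was cell-free MEM with 10% FBS; DMSO vehicle wells served as control.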

[20] = target: Glucocorticoid receptor (Homo sapiens) (UniProt P04150); assay: qHTS assay to identify small molecule agonists of the glucocorticoid receptor (GR) signaling pathway (AID 720691; active = well fitted activation curve with a large enough effect in the signal ratio in the repeat runs, not every such curve was filed as active; the % refers to the signal ratio)
Method in brief: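 A HeLa cervical cancer line expressing GR and a glucocorticoid response element-driven beta-lactamase gene is treated with compounds for 18 h; LiveBLAzer B/G FRET substrate is then applied and fluorescence read.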
% is scaled to controls: 0 for no effect and ±100 for the full control effect.

Glucocorticoid receptor (Homo sapiens), sequence (P04150 whole entry, looked up): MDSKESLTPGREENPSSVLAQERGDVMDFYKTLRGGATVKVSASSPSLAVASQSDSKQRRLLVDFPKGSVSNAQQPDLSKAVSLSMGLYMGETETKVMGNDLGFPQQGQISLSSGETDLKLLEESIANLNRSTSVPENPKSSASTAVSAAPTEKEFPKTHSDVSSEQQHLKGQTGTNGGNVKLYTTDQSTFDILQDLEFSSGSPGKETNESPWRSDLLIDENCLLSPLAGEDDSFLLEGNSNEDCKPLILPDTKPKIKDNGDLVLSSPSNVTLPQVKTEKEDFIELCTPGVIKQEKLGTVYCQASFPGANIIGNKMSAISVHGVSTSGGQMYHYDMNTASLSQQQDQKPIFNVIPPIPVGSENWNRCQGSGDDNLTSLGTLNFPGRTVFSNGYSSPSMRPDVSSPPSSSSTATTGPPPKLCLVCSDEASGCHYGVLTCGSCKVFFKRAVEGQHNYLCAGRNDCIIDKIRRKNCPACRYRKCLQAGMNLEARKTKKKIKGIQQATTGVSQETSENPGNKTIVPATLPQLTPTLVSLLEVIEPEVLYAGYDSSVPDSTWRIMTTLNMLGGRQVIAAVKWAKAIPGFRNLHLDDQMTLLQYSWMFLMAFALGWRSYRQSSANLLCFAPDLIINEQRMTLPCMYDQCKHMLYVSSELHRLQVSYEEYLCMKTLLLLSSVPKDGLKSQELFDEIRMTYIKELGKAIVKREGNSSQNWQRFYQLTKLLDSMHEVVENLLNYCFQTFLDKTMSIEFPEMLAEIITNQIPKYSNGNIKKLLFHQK

CC(C)(C)C(=O)Oc1ccc(S(=O)(=O)Nc2ccccc2C(=O)NCC(=O)O)cc1
inactive: Potency [1] | Potency [2] | Potency [3] | Potency [4] | outcome [5] | Potency [6] | outcome [7] | outcome [8] | outcome [9] | outcome [10] | outcome [11] | outcome [12] | outcome [13] | outcome [14] | outcome [15] | outcome [16]

O=C(c1ccccc1)C1(O)CCCCC1
inactive: Potency [1] | Potency [2] | Potency [3] | Potency [4] | outcome [5] | Potency [6] | outcome [7] | outcome [8] | outcome [9] | outcome [10] | outcome [11] | outcome [12] | outcome [13] | outcome [14] | outcome [15] | outcome [16] | outcome [17]

CC(C)C(=O)OC(=O)C(C)C
inactive: Potency [1] | Potency [2] | Potency [3] | Potency [4] | outcome [5] | Potency [6] | outcome [7] | outcome [8] | outcome [9] | outcome [10] | outcome [11] | outcome [12] | outcome [13] | outcome [14] | outcome [15] | outcome [16] | outcome [17] | Potency [18]

C=COCC1CCC(COC=C)CC1 (stereo not drawn)
inactive: Potency [1] | Potency [2] | Potency [3] | Potency [4] | outcome [5] | Potency [6] | outcome [7] | outcome [8] | outcome [9] | outcome [10] | outcome [11] | outcome [12] | outcome [13] | outcome [14] | outcome [19] | outcome [15] | outcome [16] | outcome [17]

O=Cc1cccc(Br)c1
inactive: Potency [1] | Potency [2] | Potency [3] | Potency [4] | outcome [5] | Potency [6] | outcome [7] | outcome [8] | outcome [9] | outcome [10] | outcome [11] | outcome [12] | outcome [13] | outcome [14] | outcome [19] | outcome [15] | outcome [16] | outcome [17] | Potency [20] | Potency [18]

NCCCC[C@H](N[C@@H](CCc1ccccc1)C(=O)O)C(=O)N1CCC[C@H]1C(=O)O
inactive: Potency [1] | Potency [2] | Potency [3] | Potency [4] | outcome [5] | Potency [6] | fluorescence, relative to Rose Bengal [7] 0.575% [at 18.6 µM] | fluorescence, % of fluorescein control [8] -0.177% [at 18.6 µM] | fluorescence, % of triamterene [9] -0.377% [at 18.6 µM] | fluorescence, % of fluorescent control [10] -0.247% [at 18.6 µM] | fluorescence, % of fluorescein [11] -0.012% [at 18.6 µM] | fluorescence, % of fluorescent control [12] -0.095% [at 18.6 µM] | activity change [13] -0.028% [at 18.6 µM] | fluorescence, % of fluorescent control [14] 0.14% [at 18.6 µM] | fluorescence, % of Rose Bengal [19] -0.221% [at 18.6 µM] | fluorescence, % of fluorescent control [15] -0.005% [at 18.6 µM] | fluorescence, % of fluorescein control [16] -0.127% [at 18.6 µM] | Potency [18]

COc1cc(C(=O)NCc2ccc(OCCN(C)C)cc2)cc(OC)c1OC
inactive: Potency [1] | Potency [2] | Potency [3] | Potency [4] | outcome [5] | Potency [6] | fluorescence, relative to Rose Bengal [7] 1.14% [at 18.6 µM] | fluorescence, % of fluorescein control [8] 0.0603% [at 18.6 µM] | fluorescence, % of triamterene [9] -0.345% [at 18.6 µM] | fluorescence, % of fluorescent control [10] -0.334% [at 18.6 µM] | fluorescence, % of fluorescein [11] -0.015% [at 18.6 µM] | fluorescence, % of fluorescent control [12] -0.119% [at 18.6 µM] | fluorescence, % of fluorescent control [14] 0.0108% [at 18.6 µM] | fluorescence, % of fluorescent control [15] -0.0208% [at 18.6 µM] | fluorescence, % of fluorescein control [16] 0.123% [at 18.6 µM] | Potency [20]
